Laboratory results from PubChem BioAssay AID1159580 (chemical genetic matrix, 2015).
“And” between values parts separate entries of the source, which are not always exact repeats. Identical values can stand only once. The whole screen tested about 5,500 compounds, of which about 2,000 (36%) were called active. Inconclusive results (about 18%) are left out. Rule as the data show it: active = normalized growth mostly below about 0.91 (no sharp cut-off); inconclusive = no clear call, values can overlap the other calls; inactive = mostly above about 0.92. Some of the results follow.

Experiment: chemical genetic growth profiling, strain panel (AID 1159580);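 also: tested at 20 µM; growth read once vehicle control cultures reached saturation at 30 °C; 1 = growth at the plate median or of vehicle wells; lower values mean less growth of the strain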
Conditions: S. cerevisiae deletion strains, growth OD

Measured: normalized growth

CCCCN(CC)c1c([N+](=O)[O-])cc(C(F)(F)F)cc1[N+](=O)[O-]
inactive: locus YAL013W, strain DEP1, stronger effect = lower value 1.01 | locus YAL021C, strain ccr4, stronger effect = lower value 0.998 | locus YAL026C, strain drs2, stronger effect = lower value 1.02 | locus YAL030W, strain snc1, stronger effect = lower value 1.02 | locus YBL061C, strain skt5, stronger effect = lower value 1 | locus YBR009C, strain hhf1, stronger effect = lower value 1 | locus YBR021W, strain FUR4, stronger effect = lower value 1.03 | locus YBR023C, strain chs3, stronger effect = lower value 1.01 | locus YBR171W, strain sec66, stronger effect = lower value 1.03 | locus YBR229C, strain ROT2, stronger effect = lower value 0.999 | locus YBR231C, strain swc5, stronger effect = lower value 1 | locus YBR279W, strain paf1, stronger effect = lower value 1.01 | locus YCL011C, strain gbp2, stronger effect = lower value 1 | locus YCL016C, strain dcc1, stronger effect = lower value 1.01 | locus YCL029C, strain bik1, stronger effect = lower value 1.02 | locus YCL061C, strain MRC1, stronger effect = lower value 1.01 | locus YCL069W, strain vba3, stronger effect = lower value 1.02 | locus YCR088W, strain abp1, stronger effect = lower value 1.01 | locus YDL005C, strain med2, stronger effect = lower value 1.02 | locus YDL035C, strain GPR1, stronger effect = lower value 1.02 | locus YDL040C, strain nat1, stronger effect = lower value 1.01 | locus YDL074C, strain BRE1, stronger effect = lower value 1.03 | locus YDL101C, strain DUN1, stronger effect = lower value 1.01 | locus YDL134C, strain PPH21, stronger effect = lower value 1.01 | locus YDL185W, strain tfp1, stronger effect = lower value 1.03 | locus YDL192W, strain arf1, stronger effect = lower value 1.02 | locus YDR001C, strain nth1, stronger effect = lower value 1.01 | locus YDR069C, strain doa4, stronger effect = lower value 1 | locus YDR101C, strain arx1, stronger effect = lower value 1.01 | locus YDR137W, strain rgp1, stronger effect = lower value 0.98 | locus YDR150W, strain NUM1, stronger effect = lower value 1.01 | locus YDR159W, strain sac3, stronger effect = lower value 1 | locus YDR162C, strain NBP2, stronger effect = lower value 1.02 | locus YDR195W, strain ref2 1.01 | locus YDR297W, strain sur2, stronger effect = lower value 1 | locus YDR318W, strain mcm21, stronger effect = lower value 1.01 | locus YDR334W, strain swr1, stronger effect = lower value 1.02 | locus YDR335W, strain msn5, stronger effect = lower value 1.02 | locus YDR388W, stronger effect = lower value 1.01 | locus YDR392W, strain spt3, stronger effect = lower value 1.01 | locus YDR502C, strain sam2, stronger effect = lower value 1.01 | locus YEL003W, strain gim4, stronger effect = lower value 1.02 | locus YEL037C, strain rad23, stronger effect = lower value 1.01 | locus YEL061C, strain CIN8 (second series), stronger effect = lower value 1.03 | locus YEL061C, strain CIN8, stronger effect = lower value 1.01 | locus YER015W, strain faa2, stronger effect = lower value 1.02 | locus YER016W, strain bim1, stronger effect = lower value 1.01 | locus YER110C, stronger effect = lower value 1.02 | locus YER111C, strain swi4, stronger effect = lower value 1.01 | locus YER155C, strain BEM2 (second series), stronger effect = lower value 1.03 | locus YER155C, strain BEM2, stronger effect = lower value 1.01 | locus YER167W, strain BCK2, stronger effect = lower value 1.01 | locus YFR010W, strain ubp6, stronger effect = lower value 1.02 | locus YGL078C, strain dbp3, stronger effect = lower value 1.01 | locus YGL086W, strain mad1, stronger effect = lower value 1.01 | locus YGL167C, strain pmr1, stronger effect = lower value 1.01 | locus YGL173C, strain kem1, stronger effect = lower value 1.01 | locus YGL227W, strain vid30, stronger effect = lower value 1.01 | locus YGL240W, strain doc1, stronger effect = lower value 1.02 | locus YGL248W, strain PDE1, stronger effect = lower value 1 | locus YGL253W, strain hxk2, stronger effect = lower value 1.02 | locus YGR078C, strain PAC10, stronger effect = lower value 1.01 | locus YGR135W, strain pre9, stronger effect = lower value 1.01 | locus YGR229C, strain SMI1, stronger effect = lower value 1.02 | locus YGR252W, strain gcn5, stronger effect = lower value 1.05 | locus YHR013C, strain ard1, stronger effect = lower value 1.06 | locus YHR027C, strain rpn1, stronger effect = lower value 1.03 | locus YHR030C, strain SLT2, stronger effect = lower value 1.01 and 1.08 | locus YHR079C, strain IRE1 (second series), stronger effect = lower value 1.01 | locus YHR079C, strain IRE1, stronger effect = lower value 1.03 | locus YHR094C, strain hxt1, stronger effect = lower value 1.01 | locus YHR129C, strain ARP1, stronger effect = lower value 1.01 | locus YHR142W, strain chs7, stronger effect = lower value 1.02 | locus YHR200W, strain rpn10, stronger effect = lower value 1.01 | locus YIL066C, strain RNR3, stronger effect = lower value 1.01 | locus YIL073C, strain SPO22, stronger effect = lower value 1.02 | locus YIL125W, strain kgd1, stronger effect = lower value 1.01 | locus YIR030C, strain dcg1, stronger effect = lower value 1.01 | locus YJL092W, strain hpr5, stronger effect = lower value 1.01 | locus YJL095W, strain BCK1 (second series), stronger effect = lower value 1.01 | locus YJL095W, strain BCK1, stronger effect = lower value 0.996 and 1.05 | locus YJL115W, strain asf1, stronger effect = lower value 1.01 | locus YJL129C, strain trk1, stronger effect = lower value 1.01 | locus YJL134W, strain LCB3, stronger effect = lower value 1.01 | locus YJL154C, strain vps35, stronger effect = lower value 1.02 | locus YJL164C, strain tpk1, stronger effect = lower value 1.01 | locus YJL166W, strain qcr8, stronger effect = lower value 1 | locus YJL168C, strain set2, stronger effect = lower value 1.01 | locus YJL187C, strain SWE1 (second series), stronger effect = lower value 1.01 | locus YJL187C, strain SWE1, stronger effect = lower value 1.01 | locus YJR043C, strain POL32, stronger effect = lower value 1.02 | locus YJR066W, strain TOR1, stronger effect = lower value 0.992
